According to ChEMBL document CHEMBL3988442, “University of Dundee, Small-Polar-MMV Screening Library” (2021):

What follows are molecules tested against AMP-activated protein kinase, AMPK (Homo sapiens) (UniProt P54646+O43741+P54619+Q9UGJ0+Q9Y478+Q13131+Q9UGI9) (assay: AMP-dependent Kinase enzyme assay. An in vitro enzyme assay that detects ADP turnover that is directly proportional to AMPK activity. This uses naive AMPK that is activated during the assay with MK-8722). Details: 30 µM.
Assay type: functional
Design: scale not given: direction of the effect not stated beside the values

Row | SMILES | Percent Effect [%]
1 | CS(=O)(=O)N1CC[C@]2(O)CCN(c3ccnc(N)n3)C[C@@H]2C1 | -13.7
2 | Cc1cc(C(=O)NCCN2CCCCC2)nn1C(C)(C)C | 24.9
3 | O=C(c1ccnc(CC2COc3ccccc3C2)c1)N1CCCC1 (centres undefined) | 7.97
4 | CC(C)OCCCNC(=O)CN1CCN(c2nccs2)CC1 | 4.26
5 | O=C(CCC1CCCN(C(=O)CCc2ccc(F)c(F)c2)C1)NC1CC1 (centres undefined) | 5.21
6 | CC(C)CNC(=O)Nc1cccc(OCC#N)c1 | 2
7 | O=C(c1cnc2c(c1)CCC2)N1CCCC(CO)(CC2CC2)C1 (centres undefined) | 3.82
8 | COc1ccc(CN(C)Cc2c(C)noc2C)c(Cl)c1OC | 6
9 | CCN(CC)CCNCc1cc(O)c2cc(C)ccc2n1 | 0.484
10 | COc1cccc(CCC(=O)Nc2cnc3c(c2)c(C)nn3C)c1OC | 5
11 | CCN(CC)S(=O)(=O)CC(=O)Nc1ccsc1 | 2.3
12 | NC(=O)[C@@H]1Cc2ccccc2CN1CCC(=O)N1CCOCC1 | -7.78
13 | O=C(NCC1CCOC1)c1cc(-c2ccc(F)cc2)[nH]n1 (centres undefined) | -0.741
14 | CC(C)C(NC(=O)C1CC1)c1cc(O)nc(-c2cccnc2)n1 (centres undefined) | 6.3
15 | Cc1noc(C)c1CC(=O)N1CCCC(Cn2ccnc2C)C1 (centres undefined) | -4.07
16 | Cc1ccnc(C2(C)CCCN2S(=O)(=O)c2ccccc2)n1 (centres undefined) | -5.61
17 | O=C(NC1CC1)C1CNCCN1C(=O)CCOc1ccccc1 (centres undefined) | 4.98
18 | Cc1ocnc1C(=O)N1CC[C@@]2(O)CCN(C(=O)N3CCCC3)C[C@H]2C1 | 6.59
19 | CC(C)C(=O)NCC(=O)N1CCC2(CC1)c1ccccc1[C@@H](N)[C@@H]2O | 3.94
20 | CNc1cc2c(nn1)CCN(C(=O)c1ccccc1-n1cccn1)C2 | -15.3

Row | SMILES | Percent Effect [%]
21 | Cc1ccc(-c2noc(Cn3nc(C(N)=O)ccc3=O)n2)cc1 | 5.62
22 | CC(C)(C)c1n[nH]cc1CNC1CCC(C(F)(F)F)CC1 (centres undefined) | 3.78
23 | COC(=O)N1CCCCC1C(=O)N1CCN(c2cccnc2)CC1 (centres undefined) | -4.3
24 | CCOCCN1CCN(c2ccc(C#N)cn2)CC1CC (centres undefined) | 6.68
25 | CC(C)c1nnc2n1CCN(Cc1cc(Cl)c3c(c1)OCCO3)C2 | 11.8
26 | Nc1nc(O)cc(N2CCC(c3cc(Cc4ccccc4)n[nH]3)CC2)n1 | -82.1
27 | CCc1ccc2nc(C)cc(C(=O)NC[C@@H]3CCNC[C@H]3O)c2c1 | -4.5
28 | O=C(CN1CCC(c2nnc(C(F)(F)F)o2)CC1)Nc1cccnc1 | -5.12
29 | CCCOc1cc(CNC(=O)Nc2ccc(C)cc2)ccn1 | 1.3
30 | Cc1cc(O)n2nc(C3CCN(C(=O)c4ccccn4)CC3)cc2n1 | 6.67
31 | CN(C)C(=O)N1CCN(c2cc(N3CCCC3CO)ncn2)CC1 (centres undefined) | -3.16
32 | Cc1sc2ccccc2c1S(=O)(=O)NCCNC(=O)C(C)C | -0.0872
33 | O=C(NCC(=O)N1CCN(c2ccccc2)CC1)c1sccc1C1CC1 | -5.62
34 | CN(Cc1noc(-c2ccccc2)n1)C(=O)CSc1nnc(N)s1 | 1.22
35 | Cc1noc(C)c1C(=O)N[C@@H]1CC[C@@H](Oc2ccccc2)[C@@H]1O | 18.4
36 | CN1CCC(Nc2ccc(F)cc2OCC(F)(F)F)C1=O (centres undefined) | -16.7
37 | COc1ccc(Br)c(NC(=O)NCc2cnn(C)c2)c1 | -1.99
38 | OCC1(NCc2cccc(-n3cccn3)c2)CCOCC1 | -1.31
39 | Cc1noc(C)c1CNCC1CNc2ccnn2C1 (centres undefined) | -0.962
